# HP1b binding inh = blocks HP1-beta chromodomain binding to methylated histone tails. P83916. AlphaScreen HP1-beta / biotin-H3K9me3 peptide binding. Potency, µM (highest dose often 114 µM), without a hit: top-dose activity change, negative = inhibition, hits mostly inhibitors. 390,000 compounds, 0.56% hits. AID 540317; note: potency is the fitted concentration of half-maximal effect; nearly all actives have a fitted effect of over 70% in size
#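 Compound inhibition of the preformed complex between 50 nM HP1-beta and 50 nM biotinylated H3K9me3 peptide was read by AlphaScreen. Buffer was PBS pH 7.4 with 0.01% Tween-20. Incubations ran 30 min at room temperature, with 10 ug/mL donor/acceptor beads.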
# PLK1 PBD block = inhibitors of human PLK1 polo-box domain binding; Plk1 PBD binding of FITC phosphopeptide, fluorescence polarization; P53350; Potency, µM, inactives show max response, negative = inhibition, hits mostly inhibitors; 360,000 compounds, 2.8% hits; note: potency is the fitted concentration of half-maximal effect; series mostly up to about 57 µM; % is set by controls: 0 for no effect and ±100 for the full control effect; nearly all actives have a fitted effect of over 65% in size
# JMJD2A Tudor = JMJD2A Tudor domain (human) inhibition. O75164. AlphaScreen JMJD2A-Tudor / H3K4me3 peptide binding. Potency, µM (doses to about 114 µM), inactives show at the top dose activity change, negative = inhibition, usual class: inhibitors. 390,000 compounds, 4.4% hits; note: potency is the fitted concentration of half-maximal effect; % is set by controls: 0 for no effect and ±100 for the full control effect; nearly all actives have a fitted effect of over 50% in size
# PI5P4K alpha inh = PI5P4K alpha (human) kinase inhibition; PI5P4Kalpha enzyme, ADP-Glo luminescence, 60 min; stronger effect = lower value; max response, %; 330,000 compounds, 1.2% hits; active = max response of -50% or lower; inconclusive = between -30% and -50%; inactive = -30% or higher; note: value at the top dose of about 77 µM; % is set by controls: 0 for no effect and ±100 for the full control effect
# Target sequence (P48426 whole entry, looked up): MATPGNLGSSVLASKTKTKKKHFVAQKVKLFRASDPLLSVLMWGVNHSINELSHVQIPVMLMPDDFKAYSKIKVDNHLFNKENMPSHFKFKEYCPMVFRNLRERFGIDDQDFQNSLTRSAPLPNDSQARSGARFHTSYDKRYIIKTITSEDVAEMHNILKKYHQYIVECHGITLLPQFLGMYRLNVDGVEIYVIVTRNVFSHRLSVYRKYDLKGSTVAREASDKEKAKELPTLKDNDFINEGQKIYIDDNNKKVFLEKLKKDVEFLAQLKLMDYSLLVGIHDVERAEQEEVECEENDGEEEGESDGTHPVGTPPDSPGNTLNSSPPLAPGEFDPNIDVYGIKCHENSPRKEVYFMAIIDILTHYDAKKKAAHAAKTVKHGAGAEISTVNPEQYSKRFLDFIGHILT
#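 qHTS, 1536-well: enzyme/substrate mix, compound by pin tool, 5 microM ATP final; RT 60 min; ADP-Glo reagents 1 (45 min) then 2 (30 min); luminescence.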
# BAZ2B block = BAZ2B (human) inhibition; AlphaScreen BAZ2B-H3K14Ac peptide displacement; Q9UIF8; Potency, µM (titrated, usually from 114 µM), inactives show top-dose activity change, negative = inhibition, most hits filed as inhibitors; AID 504333; 360,000 compounds, 4.4% hits; note: potency is the fitted concentration of half-maximal effect; % is set by controls: 0 for no effect and ±100 for the full control effect; nearly all actives have a fitted effect of over 60% in size
#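 Compounds, titrated to a top concentration of 110 uM, were incubated 30 min at room temperature with preformed BAZ2B/acetyl-K14 H3 peptide complex (50 nM each). Proximity signal was measured by AlphaScreen after 20 min with beads.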
# G9a inh = blocks human histone lysine methyltransferase G9a | Q96KQ7 | G9a H3K9 monomethylation, AlphaScreen, 2 h | Potency, µM (highest dose often 102 µM), for inactives: top-dose activity, negative = inhibition, actives largely listed as inhibitors | 350,000 compounds, 8.8% hits | AID 504332; note: potency is the fitted concentration of half-maximal effect; % is set by controls: 0 for no effect and ±100 for the full control effect; nearly all actives have a fitted effect of over 75% in size
# Target sequence (Q96KQ7 913-1193 limits assumed): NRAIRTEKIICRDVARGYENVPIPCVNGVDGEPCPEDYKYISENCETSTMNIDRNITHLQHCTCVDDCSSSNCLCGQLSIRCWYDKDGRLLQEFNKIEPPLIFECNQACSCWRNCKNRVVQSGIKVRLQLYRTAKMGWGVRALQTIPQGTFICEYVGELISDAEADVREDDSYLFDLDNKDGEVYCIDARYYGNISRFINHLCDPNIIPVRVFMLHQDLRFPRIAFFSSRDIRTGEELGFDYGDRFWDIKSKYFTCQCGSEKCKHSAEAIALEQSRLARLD
#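 Chemiluminescent proximity detection of H3K9 monomethylation, read after 10 min bead incubation in the dark. Reaction: 20 nM G9a, 500 nM biotin-H3K9 peptide, 20 uM SAM cofactor, 2 h, room temperature, following 15 min enzyme-compound preincubation.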
# Numbers without * were called inactive; ? = inconclusive; / = no result given; ! = not active in a repeat; [ ] = another dose, or the depositor's remark. Rows were chosen to be rich in hits. Some 12% of all compounds tested hit in one or more screens of this group. Unless noted, calls come from the whole dose curve; as a rule, active = well fitted curve in the direction sought with a large enough effect; inconclusive = small, poorly fitted or top-dose-only effect, or another doubt; inactive = no such curve, though single readings can be large; an effect the other way counts as inactive or inconclusive.
SMILES,HP1b binding inh,PLK1 PBD block,JMJD2A Tudor,PI5P4K alpha inh,BAZ2B block,G9a inh
Cc1c(C)n(Cc2ccccc2)c2ccc(C(=O)OCCCN(C)C)cc12,?,-9.5%,39.8µM*,1.3,-11.6%,8.8%
COc1ccccc1CN1CCNC(=O)C1CC(=O)NCCc1cnccn1 (stereo unspecified),12.6%[57 µM],-13.5%,-5.5%,-4.5,1.3%,?
O=C(OCC#CCNc1nnc(-c2cccc3ccccc23)o1)c1cccs1,/,/,/,/,-28.7%,1.5%[12.7 µM]
CSc1ccc(C(=O)NCC(=O)O)cc1[N+](=O)[O-],-9.8%,26.7µM*,-5.1%[11.4 µM],-0.8,-10.9%,-29.9%
Cc1cc(C2(c3ccc(O)c(C)c3)OC(=O)c3ccccc32)ccc1O,-25.2%,-8.6%,?,?,50.1µM*,?
O=c1n(Cc2ccc(Cl)cc2)nc2n1-c1ccccc1OC2,21.4%,/,-8.6%,/,-16.0%,9.3%[59 µM]
COc1ccc(S(=O)(=O)NC2(C(F)(F)F)NC(=O)N(CCc3ccc(OC)c(OC)c3)C2=O)cc1 (stereo unspecified),26.7%,-8.3%,-10.2%,-0.2,-17.4%,50.1µM*!
N#Cc1c(Cl)cccc1-n1ccnc1,34.8%,-3.3%,2.6%,/,0.4%,49.4%[12.7 µM]
O=C(CN1CCN(c2ccccc2F)CC1)Nc1ccccc1F,36.4%,-9.2%,-13.8%,-0.5,-14.1%,50.1µM*
C/C(N)=C(/C#N)C(=O)CSc1nnc(Nc2cccc(C)c2C)s1,18.1%,-24.1%,-20.0%,-24.1,?,?
COc1cc(/C=N/Nc2cccc(C)c2)cc(Br)c1O,?,-23.1%,50.1µM*,?,44.7µM*,8.91µM*
CC(C)N(C(=O)CSc1nc2c([nH]1)c(=O)n(C)c(=O)n2C)c1ccccc1,48.9%,-4.6%,-10.6%,1.4,-5.1%,25.1µM*
O=C(COC(=O)CCc1nc2ccccc2c(=O)[nH]1)Nc1ccc2c(c1)OCO2,40.7%,-8.0%,2.7%,-28.6,-17.1%,56.2µM*
CCOc1ccc(C2N(c3cc(C)on3)C(=O)C3CCCN32)cc1OC (stereo unspecified),?,26.7µM*,35.5µM*,1.9,-12.5%,?
Cn1nc(CC(=O)Nc2ccc3c(c2)OCCO3)c2ccccc2c1=O,30.5%,-3.9%,-3.1%,0.8,-0.4%,13.2%[12.7 µM]
CCOc1ccccc1CN(CCc1ccc2c(c1)OCO2)Cc1cc(OC)c(OC)cc1OC,?,/,5.62µM*,/,44.7µM*,0.708µM*
CN(C)c1ccc(CN(CC2CCCO2)C(=O)COc2ccc(Cl)cc2)cc1 (stereo unspecified),?,/,44.7µM*,/,31.6µM*,14.1µM*
O=C(CCN1CCN(c2ccccc2F)CC1)Nc1ccccc1F,14.5%,-8.1%,-1.2%,-3.6,2.0%,19.8%
CCC(C(=O)NC1CCCCC1)n1nc(C)c2sc3ccccc3c2c1=O (stereo unspecified),18.8%,/,-12.3%,/,1.3%,-6.9%[59 µM]
CCOC(=O)COc1c(OC)cc(Cl)cc1C1NC(=O)NC(C)=C1C(C)=O (stereo unspecified),34.6%,-3.1%,-13.5%,/,-3.6%,-22.2%[12.7 µM]
c1coc(-c2nc3nc4ccccc4nc3n2CC2CCCO2)c1 (stereo unspecified),32.6%,-3.1%,-10.4%,/,0.5%,50.1µM*
N#Cc1nc(Nc2ccc(F)cc2)nc(NC2CCCC2)n1,/,/,-20.5%,/,/,/
COc1ccc(C(C#N)c2ccc(=O)[nH]n2)cc1 (stereo unspecified),28.1%,-3.1%,1.0%,2.7,-12.9%,?
CC1(C)CC(c2nc(-c3ccc([N+](=O)[O-])cc3)cs2)CCO1 (stereo unspecified),6.9%,-19.9%,-14.2%[57.1 µM],-7.2,?,50.1µM*
O=c1[nH]c(/C=C\c2cccs2)nc(O)c1[N+](=O)[O-],-8.2%,?,?,-65.7*,-29.7%,?
SMILES,HP1b binding inh,PLK1 PBD block,JMJD2A Tudor,PI5P4K alpha inh,BAZ2B block,G9a inh
O=C(Nc1cccc2cccnc12)OC(Cl)(Cl)Cl,29.8%,/,-24.0%,/,/,/
COc1ccc(CCNC(=O)C(=O)NCC(c2cccs2)S(=O)(=O)c2ccc(F)cc2)cc1 (stereo unspecified),37.7%,/,-6.2%,/,5.0%,-33.3%[59 µM]
Cc1cc2c(s1)c1cnn(Cc3ccc(C)c(F)c3F)c(=O)c1n2C,/,/,-19.2%,/,/,/
CCn1c(SCC(=O)Nc2ccc(NC(C)=O)cc2)nnc1C1CC1,69.1%,-9.0%,-10.7%,2.3,22.5%,-10.4%
O=C(Nc1nc(-c2cc3ccccc3oc2=O)cs1)c1ccco1,27.3%,-18.2%,-29.7%,-5.0,?,35.5µM*
COc1ccc(C(C(=O)Nc2ccc(C(C)C)cc2)N(C)C(=O)c2ccc(=O)[nH]c2)cc1 (stereo unspecified),-16.5%,26.7µM*,50.1µM*,-29.5,-5.9%,-34.6%
COCc1[nH]c(=S)c(C#N)cc1C(=O)OC,?,?,22.4µM*,-61.7*,-7.6%,-137.3%[59 µM]
Fc1ccc(N2CCN(Cc3c[nH]c4ccccc34)CC2)cc1,/,/,/,/,?,-9.6%[59 µM]
COc1cccc(/C=N/NC(=O)N/N=C/c2cccc(OC)c2O)c1O,34.5%,-8.4%,?,-27.3,10.4%,-2.9%[0.501 µM]
CCOc1cc(/C=C2\C(=O)N(Cc3ccco3)C(C)=C2C(=O)OC)ccc1O,20µM*,2.1%,17.8µM*,-14.7,50.1µM*,8.91µM*
CCc1ccc2oc(-c3cc(NC(=O)c4cc([N+](=O)[O-])ccc4N4CCOCC4)ccc3Cl)nc2c1,-5.1%,/,-33.2%,/,?,?
CCCCC(=O)NC(=S)Nc1cccc(NC(=O)c2ccccc2)c1,28.8%,-28.7%,-2.4%,-2.1,-18.4%,50.1µM*
Cc1cc2nnc(SC(C)C)n2c2ccccc12,7.9%,1.5%,-18.7%,-8.6,4.7%,13.2%[59 µM]
Cc1ccc(-n2ncc(C(=O)N3CCC(c4ccccc4)C3)c2C2CCN(C(=O)OC(C)(C)C)CC2)cc1 (stereo unspecified),-7.9%,/,?,/,-4.8%[57.1 µM],-37.8%[59 µM]
O=C(CN1CCN(c2ccccc2Cl)CC1)NC1CCCc2ccccc21 (stereo unspecified),?,-4.2%,1µM*,26.8,20µM*,8.91µM*
Cc1cn(CC(=O)NCCc2ccccn2)c(=O)[nH]c1=O,25.9%,21.2µM*,?,?,/,/
COc1ccc(C(=O)NC(=S)N(C)C2CCCCC2)cc1Br,8.8%,-6.9%,?,-9.1,?,16.4%
CC(C)C[C@@H](NC(=O)C1CCC(CNC(=O)[C@H](Cc2ccccc2)NC(=O)OC(C)(C)C)CC1)C(=O)O (stereo partly specified),11.3%,1.6%,28.2µM*,1.6,1.9%,?
CSc1ncccc1C(=O)N1CCCC(N2CCN(c3ccccc3F)CC2)C1 (stereo unspecified),19.2%,-15.3%,-12.0%,0.8,0.8%,44.2%

# Bioassay records: PubChem, National Center for Advancing Translational Sciences (NCATS)
